From PubChem BioAssay

assay: growth of efflux-deficient E. coli DRC39 – strain DRC39, OD650, 24 h, E. coli filamentation inducers, primary screen (AID 1178);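 note: growth measured as culture turbidity by optical density at 650 nm; test concentration not given here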; details: E. coli DRC39 acrAB, higher = more signal, called active from +8 up or from −8 down

z-score, inactive:
C=CCN1C(=O)[C@]2(CC=C)N=C(c3ccc(OCCCO)cc3)O[C@@H]2c2ccccc21 0.578
CCCC=C(CCC)[C@@H](NP(=O)(c1ccccc1)c1ccccc1)c1ccc(C(F)(F)F)cc1 0.3
CC(C)N1C(=O)[C@@]2(c3ccc([N+](=O)[O-])cc3)CC(=O)N(C3CCCCC3)[C@@H]2c2ccc(CO)cc21 0.026
CON(C)C(=O)C=C1C[C@@H](c2cccc(Cl)c2)O[C@@H](c2cccc(Cl)c2)O1 -0.471
[N-]=[N+]=NCc1ccccc1C[C@@]1(C(N)=O)N=C(c2ccc(OCCCO)cc2)O[C@@H]1c1ccccc1CN=[N+]=[N-] 0.178
O=C(O)[C@H]1C[C@H]2C(=O)N3CCC[C@H]3C(=O)N2[C@H]1c1cccc(OCCO)c1 0.481
C=C(CCCC)C(=O)CC[C@@H](OC(=O)c1ccccc1-c1ccccc1C(=O)O)c1cccc(OCCO)c1 -0.285
[N-]=[N+]=NCc1ccccc1C[C@]1(C(=O)NCC(O)CO)N=C(c2ccc(OCCCO)cc2)O[C@H]1c1ccccc1CN=[N+]=[N-] (stereo partly drawn) 0.78
C=CCNC(=O)[C@@H]1[C@H]2C(=O)O[C@H](c3ccccc3)[C@H](c3ccccc3)N2[C@H](c2ccc(OCCO)cc2)[C@@]12C(=O)N(C(=O)OCCOC)c1ccc(C#CC3=CCCCC3)cc12 -0.713
O=C1OCCC=C[C@H]2OC34C=CCN(c5ccc(Cl)cc5)C(=O)[C@H]3N(CCCCCO)C(=O)[C@@H]4C12 (stereo partly drawn) 1.68
COc1c(C)cc(-c2cc3c(c(-c4ccccc4)n2)[Si](C(C)C)(C(C)C)OC3)cc1C 0.762
CCCCN1CC=CC23O[C@@H]4/C=C\CCC(C)OC(=O)C4[C@H]2C(=O)N(CCCCCCO)[C@@H]3C1=O (stereo partly drawn) 0.666

assay: growth of efflux-deficient E. coli DRC39 – strain DRC39, OD650, 48 h, E. coli filamentation inducers, primary screen (AID 1179);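 note: screen aims at cell division blockers that make cells filament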; details: E. coli DRC39 delta-acrAB growth, higher = more signal, called active from +8 up or from −8 down

z-score, inactive:
COCCOC(=O)N1C(=O)[C@@]2(c3cc(C#Cc4ccc(OC)cc4)ccc31)[C@H](C(=O)N1CCCCCCC1)[C@H]1C(=O)O[C@H](c3ccccc3)[C@H](c3ccccc3)N1[C@@H]2c1ccc(O)cc1 -1.22
CN(C)C(=O)[C@]1(CCC(=O)OC(C)(C)C)N=C(c2ccc(OCCCO)cc2)O[C@@H]1c1ccccc1 -0.384
COC(=O)c1c(CC[C@@H](CO)NC(=O)N[C@H](Cn2cc(-c3ccccc3C)nn2)C(C)C)oc(C(C)=O)c1C(=O)OC -0.488
Cc1ccc(S[C@]2(C(=O)O)CC(=O)N(Cc3ccccc3Cl)[C@@H]2c2ccc(CO)cc2)cc1 0.224
COCCOC(=O)N1C(=O)[C@@]2(c3ccccc31)[C@H](C(=O)N1CCN(c3ncccn3)CC1)[C@H]1C(=O)O[C@H](c3ccccc3)[C@H](c3ccccc3)N1[C@@H]2c1ccc(OCCO)cc1 1.19
COCCOC(=O)N1C(=O)[C@@]2(c3cc(C#Cc4ccc(OC)cc4)ccc31)[C@H](C(=O)N1CCN(c3ncccn3)CC1)[C@H]1C(=O)O[C@H](c3ccccc3)[C@H](c3ccccc3)N1[C@@H]2c1ccccc1OCCO 0.188
NCCCCCNC(=O)[C@@H]1C[C@@H]2C(=O)N[C@@H](CCCCN)C(=O)N2[C@@H]1c1cccc(OCCO)c1 1.22
COc1ccc([Si](C)(C)[C@H]2[C@H](CCn3cc([C@H](O)c4ccccc4)nn3)O[C@@]3(C(=O)N(Cc4ccc(N5CCC5=O)cc4)c4ccccc43)[C@@H]2C)cc1 -0.422
O=C1C[C@@](C(=O)NCC(F)(F)F)(c2ccc([N+](=O)[O-])cc2)[C@@H](c2ccc(CO)cc2)N1C1CCCCC1 0.0421
C#CCNC(=O)[C@H](Cc1ccccc1)NC(=O)[C@@H](N=[N+]=[N-])C(C)C 0.626
C[C@H]1C2=C3C(CC[C@H]4C(OCc5ccc(F)cc5C(F)(F)F)OC[C@](C)([C@@H]34)N(C(=O)OC(C)(C)C)C2)C2COC(=O)OCC21 (stereo partly drawn) -0.398
CC(C)(C)OC(=O)CC[C@]1(C(=O)N2CCOCC2)N=C(c2ccc(OCCCO)cc2)O[C@H]1c1ccccc1 0.553
COc1ccc([Si](C)(C)[C@H]2[C@H](CCn3cc([C@H](O)c4ccccc4)nn3)O[C@@]3(C(=O)N(Cc4cccc(N5C(=O)c6cccc7cccc5c67)c4)c4ccccc43)[C@@H]2C)cc1 -0.216
C=C(C(=O)CC[C@H](OC(=O)c1cccnc1)c1ccc(CO)o1)C(C)C -0.631
C=CC1c2cc(O)c(OC)cc2CCN1Cc1sc2ccccc2c1Cl (stereo not drawn) -0.404
CC(C)(C)OC(=O)CC[C@@]1(C(=O)O)N=C(c2ccc(OCCCO)cc2)O[C@@H]1c1ccccc1CN=[N+]=[N-] 1.35
CC=CC(O)C1C=CC2C(=O)N(C)C(=O)C2N1N1CCCCC1 (stereo not drawn) -0.923
CO[C@H]1O[C@H](CO)[C@@H](OC(=O)Nc2ccccc2-c2ccccc2)[C@H](OC(=O)Nc2ccc3c(c2)OCO3)[C@@H]1OC(=O)Nc1ccc2c(c1)OCO2 -0.124
O=C1NCC(=O)N2[C@@H]1C[C@@H](C(=O)O)[C@H]2c1ccc(O)cc1 -0.0242
C[C@@H](OCc1ccccc1)C1NC(=O)[C@@]23C(=O)N[C@@H](Cc4ccccc4)C2[C@H](C)[C@@]2(C)O[C@H]2C3/C=C/C/C=C\CNC(=O)CNC1=O (stereo partly drawn) -0.754
CCOC(=O)[C@H]1C/C=C/C[C@H](C(=O)OCC)C(=O)O[C@H]2[C@@H](OC)O[C@H](CO)[C@@H](OC(=O)CCc3ccccc3)[C@@H]2OC1=O 0.558
C=C(CCCC)/C(=C/C[C@@H](OC(C)=O)c1ccc(CO)o1)c1cc(C(=O)OC)ccc1OC -0.194
C=CCOC(=O)[C@@H]1[C@H]2C(=O)O[C@H](c3ccccc3)[C@H](c3ccccc3)N2[C@H](c2ccc(OCCOC(=O)[C@H]3C[C@H]4C(=O)N[C@@H](CCCC[N+](C)(C)C)C(=O)N4[C@H]3c3ccc(O)cc3)cc2)[C@@]12C(=O)Nc1ccc(I)cc12 -1.37
COC1(C)CN(Cc2ccccc2Br)[C@H](/C=C/c2ccccc2)[C@H](Cc2ccccc2)O1 (stereo partly drawn) 0.523
C=CCN1C(=O)[C@]2(CC=C)N=C(c3ccc(OCCCO)cc3)O[C@@H]2c2ccccc21 0.509
CCCC=C(CCC)[C@@H](NP(=O)(c1ccccc1)c1ccccc1)c1ccc(C(F)(F)F)cc1 -0.93
CC(C)N1C(=O)[C@@]2(c3ccc([N+](=O)[O-])cc3)CC(=O)N(C3CCCCC3)[C@@H]2c2ccc(CO)cc21 -0.303
CON(C)C(=O)C=C1C[C@@H](c2cccc(Cl)c2)O[C@@H](c2cccc(Cl)c2)O1 0.134
[N-]=[N+]=NCc1ccccc1C[C@@]1(C(N)=O)N=C(c2ccc(OCCCO)cc2)O[C@@H]1c1ccccc1CN=[N+]=[N-] 0.041
O=C(O)[C@H]1C[C@H]2C(=O)N3CCC[C@H]3C(=O)N2[C@H]1c1cccc(OCCO)c1 0.896
C=C(CCCC)C(=O)CC[C@@H](OC(=O)c1ccccc1-c1ccccc1C(=O)O)c1cccc(OCCO)c1 -0.549
[N-]=[N+]=NCc1ccccc1C[C@]1(C(=O)NCC(O)CO)N=C(c2ccc(OCCCO)cc2)O[C@H]1c1ccccc1CN=[N+]=[N-] (stereo partly drawn) -0.012
C=CCNC(=O)[C@@H]1[C@H]2C(=O)O[C@H](c3ccccc3)[C@H](c3ccccc3)N2[C@H](c2ccc(OCCO)cc2)[C@@]12C(=O)N(C(=O)OCCOC)c1ccc(C#CC3=CCCCC3)cc12 -0.206
O=C1OCCC=C[C@H]2OC34C=CCN(c5ccc(Cl)cc5)C(=O)[C@H]3N(CCCCCO)C(=O)[C@@H]4C12 (stereo partly drawn) 1.83
COc1c(C)cc(-c2cc3c(c(-c4ccccc4)n2)[Si](C(C)C)(C(C)C)OC3)cc1C 0.319
CCCCN1CC=CC23O[C@@H]4/C=C\CCC(C)OC(=O)C4[C@H]2C(=O)N(CCCCCCO)[C@@H]3C1=O (stereo partly drawn) 0.544
